Test results taken from PubChem BioAssay (NCATS).
Results filed as inconclusive are left out. A call without a number means that no potency is given here. The source made the active and inactive calls. Calls follow the shape of the dose curve; as a rule, active = well fitted inhibition curve with a large enough effect; inconclusive = small, poorly fitted or top-dose-only effect; inactive = no such curve, though single readings can be large or run the other way. *1 amine or outer side, *2 acyl side, *3 side chain or, on linkers, in order; H or OH if unused. Where a SMILES comes first, the peptide text is derived from it. Bridges are numbered along the chain shown (N, C = ends). [ ]: non-standard residue; d: D form. X6 = O=C(CCC[*:2])[*:1]; 2Abz = Nc1ccccc1C(=O)O

Experiment: P-glycoprotein substrates identified in KB-3-1 adenocarcinoma cell line, qHTS therapeutic library screen (AID 1346986); also: nearly all actives have a fitted effect of over 60% in size;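 also: potency is for cytotoxicity meaning loss of cell viability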
Details: KB-3-1 parental cells viability, CellTiter-Glo, 72 h; series mostly up to 44.5 µM
How it was run: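 Using luminescence to quantify ATP, parental and P-gp-overexpressing KB cells were compared after 72 h compound titration. KB-8-5-11 was also run with the P-gp inhibitor tariquidar.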
Potency is read from the fitted curve at half-maximal effect.

Question: With CCC(C)(O)C(O)C(=O)OCc1ccc(O[C@@H]2O[C@H](CO)[C@@H](O)[C@H](O)[C@H]2O)cc1 (stereo partly specified) as the molecule, how does the Potency read?
Answer: inactive

Question: Which Potency does the source give for Cc1nc2c(-c3cnc(N)nc3)nc(N3CCOCC3)nc2n1C(C)C here?
Answer: 259 nM (active)

Question: Which Potency does the source give for COc1ccc2c(c1)OC[C@]1(O)c3cc4c(cc3O[C@H]21)OCO4 here?
Answer: inactive

Question: Which Potency does the source give for CC(/C=C/C1(O)C(C)CC(O)CC1(C)C)OC1OC(CO)C(O)C(O)C1O (stereo unspecified) here?
Answer: inactive

Question: For COc1c2c(c(C)c3c1C(=O)OC3)O[C@@]1(C)C[C@@H](O)[C@]34O[C@](OC)(CC[C@]3(C)[C@H]1C2)OC4(C)C, which Potency is on record?
Answer: inactive

Question: For CC[C@H](C)[C@@H]1NC(=O)[C@H](Cc2ccc(OC)cc2)NC(=O)CCCSC[C@@H](C(=O)N2CCC[C@H]2C(=O)N[C@@H](CC(C)C)C(=O)NCC(N)=O)NC(=O)[C@H](CC(N)=O)NC(=O)[C@H](CCC(N)=O)NC1=O (Y(Me)IQNCPLG-NH2; linker N-5 via X6), which Potency is on record?
Answer: inactive

Question: Which Potency does the source give for CC(C)C1=CCC(C)(O)C(OC2OC(CO)C(O)C(O)C2O)C1 (stereo unspecified) here?
Answer: inactive

Question: With C=CC(C)(C)C12CC3C(=O)NC(Cc4cnc[nH]4)C(=O)N3C1Nc1ccccc12 (stereo unspecified) as the molecule, how does the Potency read?
Answer: inactive

Question: Which outcome does the source give for CCCCCCc1cccc(NC(=O)[C@H](N)CCP(=O)(O)O)c1 here?
Answer: inactive [at 9.29 µM]

Question: With Cc1cc(O)c(C(C)C)cc1O[C@@H]1O[C@H](CO)[C@@H](O)[C@H](O)[C@H]1O as the molecule, how does the Potency read?
Answer: inactive

Question: With O=C(NCc1ccc(OC(F)(F)F)cc1)C1c2ccccc2C(=O)N1C1CCOCC1 (stereo unspecified) as the molecule, how does the Potency read?
Answer: inactive

Question: Which Potency does the source give for C=C1C2=CC(O)C(C)C1(C)CC/C(C)=C/CCC1(C)OC1C2=O (stereo unspecified) here?
Answer: inactive

Question: Which Potency does the source give for CC(=O)O[C@H]1C[C@@H]2[C@]3(CC[C@]4(C)[C@@H](C5(C)CCC(C(C)(C)O)O5)[C@@H](O)C[C@@]24C)C[C@@]32CC[C@H](O[C@@H]3OC[C@@H](O)[C@H](O)[C@H]3O)C(C)(C)[C@H]12 (stereo partly specified) here?
Answer: inactive

Question: Which Potency does the source give for CC1=CC(=O)CC(C)(CO[C@@H]2O[C@H](CO)[C@@H](O)[C@H](O)[C@H]2O)C1(O)/C=C/C(C)=C/C(=O)O (stereo partly specified) here?
Answer: inactive

Question: With CC1=C(CC(=O)O)c2cc(F)ccc2C1=Cc1ccc(S(C)(=O)=O)cc1 as the molecule, how does the Potency read?
Answer: inactive

Question: With O=C(c1ccc(C#Cc2cccc(F)c2)cn1)N1CC2CC2C1 (stereo unspecified) as the molecule, how does the Potency read?
Answer: inactive

Question: Which Potency does the source give for C=C1C[C@]23C[C@H]1CC[C@H]2[C@@]12C=C[C@H](O)[C@@](C)(C(=O)O1)[C@H]2[C@@H]3C(=O)O here?
Answer: inactive

Question: Which Potency does the source give for CCOc1nc2cccc(C(=O)O)c2n1Cc1ccc(-c2ccccc2-c2noc(=O)[nH]2)cc1 here?
Answer: inactive

Question: For O=C(C1CC1)N1CC[C@@H](Cc2n[nH]c(=O)n2-c2ccc(-c3ccc4occc4c3)cc2)C1, which Potency is on record?
Answer: inactive

Question: For C/C=C(\C)C(=O)O[C@H]1[C@H](O)[C@]2(COC(C)=O)[C@H](O)C[C@]3(C)C(=CCC4[C@@]5(C)CC[C@H](O[C@@H]6O[C@H](C(=O)O)[C@@H](O[C@@H]7O[C@H](CO)[C@@H](O)[C@H](O)[C@H]7O)[C@H](O)[C@H]6O[C@@H]6O[C@H](CO)[C@@H](O)[C@H](O)[C@H]6O)[C@](C)(CO)C5CC[C@]43C)[C@@H]2CC1(C)C (stereo partly specified), which outcome is on record?
Answer: inactive [at 9.29 µM]

Question: With COC12CC3C(C(C)C1=CC(=O)O2)C(O)C(OC(C)=O)C1C(C)(C)C(OC(C)=O)CCC31C (stereo unspecified) as the molecule, how does the Potency read?
Answer: inactive

Question: Which Potency does the source give for CCC(C)C1NC(=O)C2CCCN2C(=O)C(C(C)C)NC(=O)c2ccccc2NC(=O)C(Cc2ccc(O)cc2)NC(=O)C(C)NC(=O)C(C(C)O)NC1=O (stereo unspecified) (cyclo([2Abz]VPITAY); configuration not given here) here?
Answer: inactive

Question: For C[C@@H](O)[C@H](N)C(=O)N1CCC[C@H]1C(=O)N1CCC[C@H]1C(=O)N[C@H](C(N)=O)[C@@H](C)O (H-TPPT-NH2), which outcome is on record?
Answer: inactive [at 9.29 µM]

Question: With C/C=C1/[C@H](O[C@@H]2O[C@H](CO)[C@@H](O)[C@H](O)[C@H]2O)OC=C(C(=O)OC)[C@H]1CC(=O)O[C@@H]1O[C@H](CO)[C@@H](O)[C@H](O)[C@H]1O as the molecule, how does the Potency read?
Answer: inactive

Question: For COc1ccc2c(c1)O[C@H](O[C@@H]1O[C@H](CO)[C@@H](O)[C@H](O)[C@H]1O)C(=O)N2, which Potency is on record?
Answer: inactive

Question: Which outcome does the source give for C[C@@H]1O[C@@H](O[C@H]2[C@H](OC(=O)[C@]34CCC(C)(C)C[C@H]3C3=CCC5[C@@]6(C)C[C@H](O)[C@H](O[C@@H]7O[C@H](CO)[C@@H](O[C@@H]8O[C@H](CO)[C@@H](O)[C@H](O)[C@H]8O)[C@H](O)[C@H]7O)[C@@](C)(CO)C6[C@H](O)C[C@@]5(C)[C@]3(C)C[C@H]4O)OC[C@H](O)[C@@H]2O)[C@H](O)[C@H](O)[C@H]1O[C@@H]1OC[C@@H](O)[C@H](O[C@@H]2OC[C@](O)(CO)[C@H]2O)[C@H]1O (stereo partly specified) here?
Answer: inactive [at 9.29 µM]
